# Measured values from publication PMC8384837, “Expanding the binding specificity for RNA recognition by a PUF domain”.
# Columns and labels:
# Assay in all cases: yeast three-hybrid, YBZ-1, SC-Leu-His + 0.5 mM 3-AT, 4 days
# Details in all cases: tags: N-Gal4 AD-HA kept; label: inside an RPR1-promoter hybrid RNA with tandem MS2 sites; ssRNA
# PUM1 PUF domain R5-KLM = PUM1 PUF domain R5-KLM (Homo sapiens, UniProt Q14671 828-1176, C1007K;R1008L;Q1011M)
# Summary of the method: (§1)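 The interaction score is the log change in variant frequency from input to selection. Scores were computed in log2 with a pseudocount of 1 for absent variants, using Illumina sequencing of PCR-amplified repeat regions. The input came from four days on SC-Leu and the selection from four days on SC-Leu-His + 0.5 mM 3-AT. The cells were strain YBZ-1 (LexA–MS2 coat fusion, HIS3 reporter) co-expressing Pumilio-1 PUF domain libraries and matching RNA elements from a centromeric plasmid.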
# PUM1 PUF domain R5-KGI = PUM1 PUF domain R5-KGI (Homo sapiens, UniProt Q14671 828-1176, C1007K;R1008G;Q1011I)
# PUM1 PUF domain R5-KGI, sequence (Q14671 828-1176 C1007K/R1008G/Q1011I): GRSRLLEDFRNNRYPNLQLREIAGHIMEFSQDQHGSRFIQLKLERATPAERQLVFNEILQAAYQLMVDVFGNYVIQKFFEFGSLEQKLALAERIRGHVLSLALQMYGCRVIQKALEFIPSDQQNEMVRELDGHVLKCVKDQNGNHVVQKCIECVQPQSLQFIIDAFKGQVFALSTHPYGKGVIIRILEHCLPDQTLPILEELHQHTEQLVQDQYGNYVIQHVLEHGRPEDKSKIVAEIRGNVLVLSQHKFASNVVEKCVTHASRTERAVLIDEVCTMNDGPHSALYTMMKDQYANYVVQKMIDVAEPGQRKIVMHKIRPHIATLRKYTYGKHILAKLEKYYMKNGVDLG
# Summary of the method: as §1
# PUM1 PUF domain R5-MKR = PUM1 PUF domain R5-MKR (Homo sapiens, UniProt Q14671 828-1176, C1007M;R1008K;Q1011R)
# Summary of the method: as §1
# PUM1 PUF domain R5-GQQ = PUM1 PUF domain R5-GQQ (Homo sapiens, UniProt Q14671 828-1176, C1007G;R1008Q)
# Summary of the method: as §1
# PUM1 PUF domain R5-EKL = PUM1 PUF domain R5-EKL (Homo sapiens, UniProt Q14671 828-1176, C1007E;R1008K;Q1011L)
# Summary of the method: as §1
# PUM1 PUF domain R4-SPL = PUM1 PUF domain R4-SPL (Homo sapiens, UniProt Q14671 828-1176, N971S;H972P;Q975L)
# PUM1 PUF domain R4-SPL, sequence (Q14671 828-1176 N971S/H972P/Q975L): as the sequence (Q14671 828-1176 C1007K/R1008G/Q1011I) above, with N144S, H145P, Q148L, K180C, G181R, I184Q counted along it
# Summary of the method: as §1
# PUM1 PUF domain R3-VCQ = PUM1 PUF domain R3-VCQ (Homo sapiens, UniProt Q14671 828-1176, C935V;R936C)
# PUM1 PUF domain R3-VCQ, sequence (Q14671 828-1176 C935V/R936C): as the sequence (Q14671 828-1176 C1007K/R1008G/Q1011I) above, with C108V, R109C, K180C, G181R, I184Q counted along it
# Summary of the method: as §1
# PUM1 PUF domain R4-AQS = PUM1 PUF domain R4-AQS (Homo sapiens, UniProt Q14671 828-1176, N971A;H972Q;Q975S)
# PUM1 PUF domain R4-AQS, sequence (Q14671 828-1176 N971A/H972Q/Q975S): as the sequence (Q14671 828-1176 C1007K/R1008G/Q1011I) above, with N144A, H145Q, Q148S, K180C, G181R, I184Q counted along it
# Summary of the method: as §1
# PUM1 PUF domain R4-ALG = PUM1 PUF domain R4-ALG (Homo sapiens, UniProt Q14671 828-1176, N971A;H972L;Q975G)
# Summary of the method: as §1
# PUM1 PUF domain R5-VRV = PUM1 PUF domain R5-VRV (Homo sapiens, UniProt Q14671 828-1176, C1007V;Q1011V)
# Summary of the method: as §1
# PUM1 PUF domain R6-DWQ = biological target: T1, PUM1 PUF domain R6-DWQ (Homo sapiens, UniProt Q14671 828-1176, N1043D;Y1044W)
# T1 sequence: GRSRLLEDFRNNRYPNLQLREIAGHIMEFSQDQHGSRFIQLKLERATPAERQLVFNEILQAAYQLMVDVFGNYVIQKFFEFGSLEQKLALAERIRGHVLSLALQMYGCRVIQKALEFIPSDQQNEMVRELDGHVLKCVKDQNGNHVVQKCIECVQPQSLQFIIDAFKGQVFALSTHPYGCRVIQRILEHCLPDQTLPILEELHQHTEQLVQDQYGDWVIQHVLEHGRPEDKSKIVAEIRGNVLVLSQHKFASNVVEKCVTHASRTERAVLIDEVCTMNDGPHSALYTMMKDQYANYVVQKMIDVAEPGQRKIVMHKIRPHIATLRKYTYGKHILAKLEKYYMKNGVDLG
# Summary of the method: as §1
# PUM1 PUF domain R5-KLM, sequence (Q14671 828-1176 C1007K/R1008L/Q1011M): as the sequence (Q14671 828-1176 C1007K/R1008G/Q1011I) above, with G181L, I184M counted along it
sequence,measurement,setting,value
GGCUAGAACUAGUGGAUCCCCCGGCGCCCGGCGGCUCGAGCCCGGGUAAGUGUCAAUAGUCUGCAUGCCGCCGGGCGCCAUGCCUGCAGGUCGACUCUAGAAAACAUG,binding signal,PUM1 PUF domain R5-KLM,2.69 log2 enrichment (interaction score)
same,binding signal,PUM1 PUF domain R5-KGI,3.97 log2 enrichment (interaction score)
same,binding signal,PUM1 PUF domain R5-MKR,2.84 log2 enrichment (interaction score)
same,binding signal,PUM1 PUF domain R5-GQQ,4.12 log2 enrichment (interaction score)
same,binding signal,PUM1 PUF domain R5-EKL,2.47 log2 enrichment (interaction score)
GGCUAGAACUAGUGGAUCCCCCGGCGCCCGGCGGCUCGAGCCCGGGUAAGUGUAUAUAGUCUGCAUGCCGCCGGGCGCCAUGCCUGCAGGUCGACUCUAGAAAACAUG,binding signal,PUM1 PUF domain R4-SPL,1.39 log2 enrichment (interaction score)
GGCUAGAACUAGUGGAUCCCCCGGCGCCCGGCGGCUCGAGCCCGGGUAAGUGUAAAUAGUCUGCAUGCCGCCGGGCGCCAUGCCUGCAGGUCGACUCUAGAAAACAUG,binding signal,PUM1 PUF domain R4-SPL,2.38 log2 enrichment (interaction score)
same,binding signal,PUM1 PUF domain R3-VCQ,2.76 log2 enrichment (interaction score)
same,binding signal,PUM1 PUF domain R4-AQS,2.27 log2 enrichment (interaction score)
same,binding signal,PUM1 PUF domain R4-ALG,2.12 log2 enrichment (interaction score)
same,binding signal,PUM1 PUF domain R5-VRV,3.36 log2 enrichment (interaction score)
same,binding signal,PUM1 PUF domain R6-DWQ,2.34 log2 enrichment (interaction score)
